Experimental data: PubChem BioAssay AID1159580 (chemical genetic matrix, 2015)
The whole screen tested about 5,500 compounds, of which about 2,000 (36%) were called active. Another 18% or so got no clear call; they are omitted. Cut-off read from the data, not from the text of the source: active = normalized growth mostly below about 0.91 (no sharp cut-off); inconclusive = no clear call, values can overlap the other calls; inactive = mostly above about 0.92. This is one part of the list.

Assay: chemical genetic growth profiling, strain panel (AID 1159580);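 note: tested at 20 µM; growth read once vehicle control cultures reached saturation at 30 °C; 1 = growth at the plate median or of vehicle wells; lower values mean less growth of the strain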
Conditions: growth OD
[1] = S. cerevisiae deletion strains, locus YHR030C, strain SLT2, active compounds read low

Measured: normalized growth

COc1cc(N2C(=O)C=CC2=O)cc(OC)c1OC
inactive: S. cerevisiae deletion strains, locus YAR019C, strain CDC15, active compounds read low 0.924 | S. cerevisiae deletion strains, locus YBL105C, strain PKC1, active compounds read low 0.958 | S. cerevisiae deletion strains, locus YBR135W, strain CKS1, active compounds read low 0.95 | S. cerevisiae deletion strains, locus YBR136W, strain MEC1, active compounds read low 0.935 | S. cerevisiae deletion strains, locus YBR160W, strain CDC28, active compounds read low 0.958 | S. cerevisiae deletion strains, locus YDL017W, strain CDC7, active compounds read low 0.975 | S. cerevisiae deletion strains, locus YDL028C, strain MPS1, active compounds read low 0.958 | S. cerevisiae deletion strains, locus YDL108W, strain KIN28, active compounds read low 0.952 | S. cerevisiae deletion strains, locus YDL132W, strain cdc53, active compounds read low 0.94 | S. cerevisiae deletion strains, locus YDR052C, strain DBF4, active compounds read low 0.959 | S. cerevisiae deletion strains, locus YDR054C, strain cdc34, active compounds read low 0.947 | S. cerevisiae deletion strains, locus YDR226W, strain ADK1, active compounds read low 0.928 | S. cerevisiae deletion strains, locus YFL009W, strain cdc4, active compounds read low 0.968 | S. cerevisiae deletion strains, locus YFL029C, strain CAK1, active compounds read low 0.915 | S. cerevisiae deletion strains, locus YFR003C, strain YPI1, active compounds read low 0.989 | S. cerevisiae deletion strains, locus YFR028C, strain CDC14, active compounds read low 0.928 | S. cerevisiae deletion strains, locus YGR092W, strain DBF2, active compounds read low 0.967 | S. cerevisiae deletion strains, locus YHR079C, strain IRE1, active compounds read low 0.955 | S. cerevisiae deletion strains, locus YIL147C, strain SLN1, active compounds read low 0.982 | S. cerevisiae deletion strains, locus YJR016C, strain ILV3, active compounds read low 0.973 | S. cerevisiae deletion strains, locus YKL048C, strain ELM1, active compounds read low 0.947 | S. cerevisiae deletion strains, locus YKL193C, strain SDS22, active compounds read low 0.939 | S. cerevisiae deletion strains, locus YMR001C, strain CDC5, active compounds read low 0.928 | S. cerevisiae deletion strains, locus YMR205C, strain PFK2 (second series), active compounds read low 0.941 | S. cerevisiae deletion strains, locus YMR277W, strain FCP1, active compounds read low 0.926 | S. cerevisiae deletion strains, locus YNL006W, strain LST8, active compounds read low 1 | S. cerevisiae deletion strains, locus YNL020C, strain ARK1, active compounds read low 0.96 | S. cerevisiae deletion strains, locus YNL161W, strain CBK1, active compounds read low 0.961 | S. cerevisiae deletion strains, locus YNL207W, strain RIO2, active compounds read low 0.968 | S. cerevisiae deletion strains, locus YNL222W, strain SSU72, active compounds read low 0.943 | S. cerevisiae deletion strains, locus YNL307C, strain MCK1 (second series), active compounds read low 0.67 | S. cerevisiae deletion strains, locus YOL078W, strain AVO1, active compounds read low 0.93 | S. cerevisiae deletion strains, locus YOR061W, strain CKA2, active compounds read low 0.942 | S. cerevisiae deletion strains, locus YOR231W, strain MKK1, active compounds read low 0.92 | S. cerevisiae deletion strains, locus YOR329C, strain SCD5, active compounds read low 0.991 | S. cerevisiae deletion strains, locus YPL209C, strain IPL1, active compounds read low 0.964 | S. cerevisiae deletion strains, locus YPR025C, strain CCL1, active compounds read low 0.95 | S. cerevisiae deletion strains, locus YPR106W, strain ISR1, active compounds read low 0.924 | S. cerevisiae deletion strains, strain NNK1, active compounds read low 0.977 | S. cerevisiae deletion strains, strain TSCII, active compounds read low 0.933
active: S. cerevisiae deletion strains, locus YDL214C, strain PRR2, active compounds read low 0.159 | S. cerevisiae deletion strains, locus YDR477W, strain SNF1, active compounds read low 0.176 | S. cerevisiae deletion strains, locus YER123W, strain YCK3, active compounds read low 0.289 | S. cerevisiae deletion strains, locus YER133W, strain GLC7, active compounds read low 0.226 | S. cerevisiae deletion strains, locus YFR019W, strain FAB1, active compounds read low 0.378 | S. cerevisiae deletion strains, locus YGR040W, strain KSS1, active compounds read low 0.191 | S. cerevisiae deletion strains, locus YGR052W, strain FMP48, active compounds read low 0.156 | [1] 0.385 | S. cerevisiae deletion strains, locus YHR082C, strain KSP1, active compounds read low 0.147 | S. cerevisiae deletion strains, locus YJL095W, strain BCK1, active compounds read low 0.302 | S. cerevisiae deletion strains, locus YJL128C, strain PBS2, active compounds read low 0.553 | S. cerevisiae deletion strains, locus YJR066W, strain TOR1, active compounds read low 0.133 | S. cerevisiae deletion strains, locus YKL203C, strain TOR2, active compounds read low 0.357 | S. cerevisiae deletion strains, locus YLR113W, strain HOG1, active compounds read low 0.156 | S. cerevisiae deletion strains, locus YNL183C, strain NPR1, active compounds read low 0.143 | S. cerevisiae deletion strains, locus YOR119C, strain RIO1, active compounds read low 0.311 | S. cerevisiae deletion strains, locus YPL256C, strain CLN2, active compounds read low 0.129

CCC(=O)Nc1cc(OC)cc(OC)c1
inactive: S. cerevisiae deletion strains, locus YAL013W, strain DEP1, active compounds read low 1 | S. cerevisiae deletion strains, locus YBR229C, strain ROT2, active compounds read low 1.01 | S. cerevisiae deletion strains, locus YDL101C, strain DUN1, active compounds read low 1.01 | S. cerevisiae deletion strains, locus YDL134C, strain PPH21, active compounds read low 1 | S. cerevisiae deletion strains, locus YDR150W, strain NUM1, active compounds read low 0.908 | S. cerevisiae deletion strains, locus YEL061C, strain CIN8, active compounds read low 1 | S. cerevisiae deletion strains, locus YGR078C, strain PAC10, active compounds read low 1.01 | [1] 1.01 | S. cerevisiae deletion strains, locus YHR087W, strain rtc3, active compounds read low 1 | S. cerevisiae deletion strains, locus YJR043C, strain POL32, active compounds read low 0.963 | S. cerevisiae deletion strains, locus YJR075W, strain HOC1, active compounds read low 0.98 | S. cerevisiae deletion strains, locus YLR039C, strain RIC1, active compounds read low 1.04 | S. cerevisiae deletion strains, locus YLR058C, strain SHM2 (second series), active compounds read low 1.01 | S. cerevisiae deletion strains, locus YLR085C, strain ARP6, active compounds read low 0.973 | S. cerevisiae deletion strains, locus YLR262C, strain YPT6, active compounds read low 1.02 | S. cerevisiae deletion strains, locus YML094W, strain GIM5, active compounds read low 1.03 | S. cerevisiae deletion strains, locus YMR219W, strain ESC1, active compounds read low 0.999 | S. cerevisiae deletion strains, locus YMR263W, strain SAP30, active compounds read low 0.987 | S. cerevisiae deletion strains, locus YNL153C, strain GIM3, active compounds read low 0.997 | S. cerevisiae deletion strains, locus YNL298W, strain CLA4 (second series), active compounds read low 1.01 | S. cerevisiae deletion strains, locus YNL322C, strain KRE1, active compounds read low 1.01 | S. cerevisiae deletion strains, locus YNR030W, strain Alg12, active compounds read low 1.01 | S. cerevisiae deletion strains, locus YOL006C, strain TOP1, active compounds read low 0.998 | S. cerevisiae deletion strains, locus YPL055C, strain LGE1, active compounds read low 1.13 | S. cerevisiae deletion strains, locus YPL241C, strain CIN2, active compounds read low 1.03 | S. cerevisiae deletion strains, locus YPR135W, strain CTF4, active compounds read low 1.06 | S. cerevisiae strains, strain wild type, active compounds read low 1.02
